Measurements published in PubChem BioAssay AID1209 (Sanford-Burnham Center for Chemical Genomics, 2008).
About 810 (0.43%) of roughly 190,000 compounds were called active. This is one part of a sample in which actives are shown more often than they occur. A number with no mark means an inactive call. Rule as the data show it: active = inhibition above about 50%; inactive = the rest.

These compounds were tested against Mannose-6-phosphate isomerase (Homo sapiens) (UniProt P34949) (assay: MPI enzyme activity inhibition – biochemical, fluorescence intensity, coupled assay, primary screen (AID 1209;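 also: plate controls were DMSO vehicle for no effect and wells lacking substrate for full effect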)). Settings: purified PMI enzyme, at 20 µM, stronger effect = higher value.
Sequence of Mannose-6-phosphate isomerase (Homo sapiens) (P34949 whole entry, looked up): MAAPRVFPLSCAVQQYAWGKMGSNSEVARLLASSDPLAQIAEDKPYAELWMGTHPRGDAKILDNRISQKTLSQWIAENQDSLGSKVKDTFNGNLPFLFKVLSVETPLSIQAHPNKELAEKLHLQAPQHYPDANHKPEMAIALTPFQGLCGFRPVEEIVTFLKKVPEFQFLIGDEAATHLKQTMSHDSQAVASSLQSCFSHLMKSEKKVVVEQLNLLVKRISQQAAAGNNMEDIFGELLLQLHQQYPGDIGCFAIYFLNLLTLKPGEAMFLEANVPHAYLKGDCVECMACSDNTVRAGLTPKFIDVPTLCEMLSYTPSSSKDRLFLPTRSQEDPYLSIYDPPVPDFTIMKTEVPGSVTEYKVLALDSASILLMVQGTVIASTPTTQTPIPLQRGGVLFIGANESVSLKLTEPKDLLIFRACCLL

| Structure (SMILES) | inhibition |
| --- | --- |
| CCOC(=O)N1CCN(CCC(=O)c2ccc(OC)cc2)CC1 | 0.1% |
| Fc1ccccc1Cn1c2[n+](c3ccc(C(F)(F)F)cc31)CCCCC2 | 10.3% |
| O=C(Nn1cnc2ccccc2c1=O)c1cccc(Cl)c1 | 3% |
| CCCCN(C(=O)c1ccc(NC(=O)C(C)C)cc1)c1ccccc1 | 8.2% |
| O=C(O)c1ccc(S(=O)(=O)N2CCCCCC2)cc1 | 2.4% |
| C=CCn1c(NCCOC)nc2c1c(=O)n(C)c(=O)n2C | -2.8% |
| COc1ccc(N2C(=O)/C(=C/N(C)C)NC2=S)cc1 | 6.1% |
| COc1ccc(-c2cc(C(=O)Nc3sc4c(c3C#N)CCCC4)c3ccccc3n2)cc1 | 7.1% |
| COC(=O)c1nc2ccc(N3CCOCC3)cc2c(C)c1C(=O)OC | 23.5% |
| CCOc1ccc(C2=Nn3c(nnc3-c3ccco3)SC2)cc1 | 8.1% |
| Clc1cccc(-c2nnc3sc(-c4ccc5c(c4)OCO5)nn23)c1 | 9.8% |
| C/C(N)=C(/C#N)C(=O)CSc1nn(-c2ccc(Cl)cc2)c(=S)s1 | 5.6% |
| Cc1ccc(SCc2ccc(C(=O)NCc3ccncc3)cc2)cc1 | 0.9% |
| Cn1c(N)c(C(=O)Nc2ccc3ccccc3c2)sc1=S | 64.8% (active) |
| COc1cc2c(C(=O)OCCN(C)C)c(CSc3ccccc3)n(C)c2cc1Br | 3.3% |
| CCOC(=O)c1nn(-c2ccc(OC)cc2)c(=O)c2c(N)scc12 | 46.8% |
| O=C(CN1C(=O)C2C3C=CC(C3)C2C1=O)Nc1ccc(F)cc1 (stereo unspecified) | 0.9% |
| COc1ccc(OC)c(NC(=O)C2C(C(=O)O)C3(Cl)C(Cl)=C(Cl)C2(Cl)C3(Cl)Cl)c1 (stereo unspecified) | 18.2% |
| COc1ccc(-c2nc3ccccc3c(=O)n2NC(=S)N(C)C)cc1 | 57.4% (active) |

| Structure (SMILES) | inhibition |
| --- | --- |
| Cc1cc(C)nc(NC(=O)c2csnn2)c1 | -0.9% |
| Cc1ccc(NS(=O)(=O)c2ccccc2[N+](=O)[O-])cc1C | -10.7% |
| C[C@@](Cc1ccc(O)c(O)c1)(NN)C(=O)O | 12.9% |
| CCOC(=O)CC(=O)Nc1ccc(Br)cc1C(=O)O | 7.4% |
| Cc1ccc(S(=O)(=O)N(C)C)cc1NC(=S)Nc1ccc2cn[nH]c2c1 | 55.4% (active) |
| CCn1c(Cc2ccccc2)nnc1SCC(=O)Nc1cc(C)on1 | -6.5% |
| O=C(CSc1ccc2ccccc2c1)NCCc1ccc(O)c(O)c1 | 52.6% (active) |
| CCOC(=O)NC(=O)CSc1ccccn1 | 2.1% |
| COC(=O)c1[nH]c2ccccc2c1NC(=O)CCN1CCN(C2CCCCC2)CC1 | 3.6% |
| O=C(C1CCN(S(=O)(=O)c2cccc3cccnc23)CC1)N1CCN(c2ccccc2)CC1 | 13.6% |
| CCCC(C(=O)O)N1C(=O)/C(=C2\C(=O)N(C)c3ccccc32)SC1=S (stereo unspecified) | 16.5% |
| Oc1[nH]c2ccccc2c1C=NCC1CCCO1 (stereo unspecified) | -2.9% |
| CCOc1ccc(/C=C2\SC(=S)NC2=O)cc1OC | -12% |
| O=[N+]([O-])c1cc(S(=O)(=O)N2CCCC2)ccc1NCCc1ccccc1 | 4.4% |
| O=C(O)c1cc(-c2ccccc2)n[nH]1 | -12% |
| CCOC(=O)c1c(N)sc(C(=O)OC)c1C | -6.6% |
| COc1ccc(C2CC(c3ccccc3)=NN2C(=S)Nc2ccccc2)cc1 (stereo unspecified) | 9.4% |
| COc1cc(OC)c(C2CC(=O)N3CN(c4ccccc4)CSC3=C2C#N)cc1OC (stereo unspecified) | 41.2% |
| COc1ccc(Cl)cc1Nc1ncnc2sc(C)c(S(=O)(=O)N3CCC(C)CC3)c12 | 5.4% |

| Structure (SMILES) | inhibition |
| --- | --- |
| COc1ccc2c(c1)CC/C2=N\OC(=O)c1ccccc1C | -5% |
| COC(=O)c1ccc2c(c1)C(C)(C)C(/C=C/c1ccc(OC)c(OC)c1OC)=[N+]2C | 91.8% (active) |
| CCOC(=O)CC1C(=O)NCCN1C(=O)c1c(F)cccc1F (stereo unspecified) | 50.5% (active) |
| Cc1sc(NC(=O)c2ccccc2)c(C(=O)NC(C)C)c1C | 2.2% |
| CC(C)(C)NC(=O)c1cc(-c2ccccc2)n[nH]1 | 70.1% (active) |
| Cc1cn(C2OC(COC(=O)c3ccccc3)C(OC(=O)c3ccccc3)C2OC(=O)c2ccccc2)c(=O)[nH]c1=O (stereo unspecified) | 3.7% |
| CC(C)(C)NC(=O)NC(=O)COC(=O)Cc1coc2ccc3ccccc3c12 | 25.3% |
| O=C(NCc1ccc2c(c1)OCO2)c1ccc(N2CCCCCC2)c([N+](=O)[O-])c1 | 10.1% |
| COc1cc(C(=S)NCc2ccccc2)cc(Br)c1O | 68.6% (active) |
| COc1ccccc1N1CCN(C(=O)c2ccc(CSc3ccccc3)cc2)CC1 | -1.4% |
| COc1cc(CC(=O)OCC(=O)Nc2cc([N+](=O)[O-])ccc2F)cc(OC)c1OC | 2.7% |
| Fc1ccc(C2c3cccn3CCN2C(=S)Nc2cccc(Br)c2)cc1 (stereo unspecified) | 5.7% |
| O=C(CSc1nnc(-c2c[nH]c3ccccc23)o1)c1ccc(-c2ccccc2)cc1 | 9% |
| C=CCNc1nc(NCc2ccccc2)c(C#N)c2c1CN(C)CC2 | 54.4% (active) |
| OC1(c2ccc(F)cc2)CCN(Cc2ccccc2)C1 (stereo unspecified) | -8.8% |
| Cc1nc2c(C(=O)NCCc3ccccc3Cl)c[nH]n2c(=O)c1Cl | 2.9% |
| Cc1cccc(/C(N)=N/OC(=O)C23CC4CC(CC(C4)C2)C3)c1 | 9% |
| CC(=O)N1C(=O)/C(=C2\SC(=S)N(c3c(C)n(C)n(-c4ccccc4)c3=O)C2=O)c2ccccc21 | 64.9% (active) |
